PubChem BioAssay AID488890 (Southern Research Specialized Biocontainment Screening …, 2010)
In all, about 320,000 compounds went through this assay and about 1,300 (0.41%) were called active. Roughly 3% stayed inconclusive and do not appear here. No rule for the calls is given here. Only a sample is shown. Measured potencies and affinities stand elsewhere.

Experiment: growth inhibition of non-replicating M. tuberculosis (AID 488890);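 also: plate controls were DMSO cells for no effect and high antibiotic wells for full effect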
Conditions: Mycobacterium tuberculosis non-replicating, at 25 µM, stronger effect = higher value

Structure (SMILES)	inhibition [%]
Cc1ccc(S(=O)(=O)N2CCCC2C(=O)NC2CCCCC2)cc1 (centres undefined)	13.2
Nc1ccc(C#Cc2ccc3c(=O)c4ccccc4oc3c2)cc1	11.2
Nc1ccc2oc3ccccc3c2c1	68.5
Cc1sc(NC(=O)c2oc3ccccc3c2C)c(C#N)c1C	0.16
NS(=O)(=O)c1ccc(CCNCc2cc(Br)ccc2OCc2ccccc2)cc1	36
CCOc1ccc(N(C(=O)c2ccc(S(=O)(=O)N3CCCC3)cc2)C2C=CS(=O)(=O)C2)cc1 (centres undefined)	2.41
CCN(CCn1cccn1)Cc1cn[nH]c1-c1ccc(-c2ccccc2)cc1	23
O=C(CNCc1ccccc1)NC1C2CC3CC(C2)CC1C3 (centres undefined)	7.24
CCCC(=O)NC1C2CC3CC(C2)CC1C3 (centres undefined)	66.5
Cc1ccc(S(=O)(=O)N2CCC(C(=O)NC3CC(C)(C)NC(C)(C)C3)CC2)cc1	-9.46
O=C(CC1SC(N2CCCCC2)=NC1=O)Nc1cccc(C(=O)O)c1 (centres undefined)	-10.1
CC(=O)OCCNc1cc(SC(C)C)c2nonc2c1[N+](=O)[O-]	65.7
COC(=O)CCSc1cc(NCCOC(C)=O)c([N+](=O)[O-])c2nonc12	72.4
CC(=O)OCCCNc1cc(Sc2nc3ccccc3s2)c2nonc2c1[N+](=O)[O-]	7.19
Cn1ccnc1Sc1cc(NCCCO)c([N+](=O)[O-])c2nonc12	77.2
CCCSc1cc(NCCOC(C)=O)c([N+](=O)[O-])c2nonc12	74.5
O=[N+]([O-])c1c(NCCCO)cc(SCc2ccco2)c2nonc12	70.1
Cc1cc2c(C)c(C)c(=O)[nH]c2cc1N	6.16
Cc1occc1C(=O)NNC(=O)NC12CC3CC(CC(C3)C1)C2	1.27
O=C(NCc1ccccn1)c1cccc(S(=O)(=O)N2CCCCC2)c1	-1.8
COc1ccc(C(=O)NNC(=O)CCC(=O)NNC(=O)c2ccc(OC)cc2)cc1	8.31
CCNc1nc(NCC)n2c(SCc3nc4ccccc4c(=O)[nH]3)nnc2n1	48.6
Cn1c(=O)c(Oc2cc(Cl)cc(Cl)c2)nc2ccccc21	5.56

Structure (SMILES)	inhibition [%]
Cc1ccc(N)cc1NC(=O)CN1CCOCC1	6.66
CCOCCCNC(=O)C1CC(=O)N(C2CCCC2)C1 (centres undefined)	-5.49
CSc1ncccc1C(=O)OCC(=O)N1CCCC1	39.6
COc1cccc(C(=O)COC(=O)c2ccc(NC(C)=O)cc2)c1	61.7
CCN(CC)S(=O)(=O)c1cc(C(=O)N=c2sccn2C)ccc1OC	20.4
CN1CCN(Cc2cc(Cl)c3cccnc3c2OC(=O)c2cccs2)CC1	51
CCOC(=O)N1CCN(Cc2ccccc2Cl)CC1	10.7
OCCN1CCN(Cc2cc(Cl)c3cccnc3c2O)CC1	66
O=C(Oc1c(Cl)cc(Cl)c2cccnc12)N1CCOCC1	2.11
CCOC(=O)N1CCN(Cc2ccc(O)c3ncccc23)CC1	56.8
O=[N+]([O-])c1cc(CN2CCCC2)c2cccnc2c1O	-4.52
COCCCNC(=O)c1ccc2c(c1)ncn2-c1ccc(C)cc1C	5.06
Cc1ccc(NC(=O)CN2C(=O)NC3(CCCC3)C2=O)nc1	-25.1
COc1ccccc1OCC(=O)/C=C1/N(C)c2ccccc2C1(C)C	17.5
NS(=O)(=O)c1ccc(CCNC(=O)C2COc3ccccc3O2)cc1 (centres undefined)	7.64
COc1ccc(CCN2C(=O)CC(N3CCN(S(=O)(=O)c4ccccc4)CC3)C2=O)cc1OC (centres undefined)	13.8
CCC(C)[C@H](NC(=O)c1cc2cc(Cl)ccc2n1C)C(=O)N1CCC(C(=O)O)CC1 (some centres undefined)	0.12
COc1cccc(CNC(=O)CN2CCC(c3nc4ccc(C)cc4[nH]3)CC2)c1	6.15
FC(F)(F)c1cccc(CON=C2CCN(c3ncc(C(F)(F)F)cc3Cl)CC2)c1	-8.15
O=C(Nc1cc(Cl)ccc1Cl)c1ccc(OC(=O)c2ccco2)cc1	49.5
O=C(Nc1cc(Cl)ccc1Cl)c1ccco1	-1.55
CN(Cc1ccc2c(c1)OCCO2)C(=O)CSc1ncnc2sccc12	25.8
CCCc1cc(=O)[nH]c(SCC(=O)c2cc(C)n(CC(F)(F)F)c2C)n1	6.27

Structure (SMILES)	inhibition [%]
COc1cccc(-n2ccnc2SCC(=O)Nc2ccccc2)c1	2.78
O=C(N/N=C/c1c[nH]c2ccccc12)C1COc2ccccc2O1 (centres undefined)	26.6
O=C(N/N=C\c1ccc(-c2ccc([N+](=O)[O-])cc2)o1)C1COc2ccccc2O1 (centres undefined)	42.2
C/C(=N\NC(=O)C1COc2ccccc2O1)c1ccc(Cl)s1 (centres undefined)	76
CC(C)(C)c1ccc2c(c1)OC(C(=O)N/N=C/c1ccc([N+](=O)[O-])o1)CO2 (centres undefined)	77.1
O=C(N/N=C\c1ccc(O)c([N+](=O)[O-])c1)C1COc2ccccc2O1 (centres undefined)	57
O=C(N/N=C/c1cccc([N+](=O)[O-])c1)C1COc2ccccc2O1 (centres undefined)	29.6
Cn1cccc1/C=N\NC(=O)C1COc2ccc(C(C)(C)C)cc2O1 (centres undefined)	78.1
CC(C)(C)c1ccc2c(c1)OC(C(=O)N/N=C\c1ccncc1)CO2 (centres undefined)	10.4
CC(C)CNS(=O)(=O)c1ccccc1C(=O)N1CCCCC1	8.8
C/C(=C\c1ccccc1)C(=O)N1CCN(c2cccc(C(F)(F)F)c2)CC1	22.2
COc1ccc(N2CC(C)Cn3c2nc2c3c(=O)n(Cc3ccc(C)cc3)c(=O)n2C)c(OC)c1 (centres undefined)	17.9
CCc1ccc(C(=O)NNC(=O)c2ccc3c(=O)n4c(nc3c2)CCC4)cc1	-9.87
Cc1cc(OC(C)C(=O)Nc2ccccc2C(=O)N2CCCC2)ccc1Cl (centres undefined)	4.49
O=C(/C=C/c1ccccc1)NCCc1ccccc1	1.5
COc1ccc(N2CC(C(=O)OCC(=O)Nc3cccc(C)c3C)CC2=O)cc1 (centres undefined)	-1.13
Cn1c(N)c(C(=O)CNC2CCCCC2)c(=O)n(C)c1=O	-15.1
CCOC(=O)CNC(=O)CSc1nnc(C)c(=O)[nH]1	-4.04
Cc1cc(C)c(S(=O)(=O)c2ccccc2C)c(OCCN(C)C)n1	6.46
O=C(N/N=C/c1ccco1)C1COc2ccccc2O1 (centres undefined)	4.17
CN(C)c1ccc(/C=N/NC(=O)C2COc3ccccc3O2)o1 (centres undefined)	1.59
CCCN1CCN(c2ccc([N+](=O)[O-])cc2C#N)CC1	2.83
CC1CC(=O)C(C2c3ccccc3CCN2C(=O)CCl)C(=O)C1 (centres undefined)	14.6

Structure (SMILES)	inhibition [%]
CN1CCCC(OC(=O)c2ccccc2Br)C1 (centres undefined)	-1.81
O=C1CC(N2CCN(c3ccccc3O)CC2)C(=O)N1Cc1ccccc1 (centres undefined)	72
CCN1C(=O)CC(N2CCC(C(=O)N3CCCCCC3)CC2)C1=O (centres undefined)	77
O=C(CC1C(=O)NCCN1Cc1cccc(Oc2ccccc2)c1)NCCc1ccncc1 (centres undefined)	12.8
Cc1cccc(NC(=O)c2c(O)c3ccccc3n(C)c2=O)c1	13.4
COc1ccc(C(=O)OCC(=O)NC(=O)NC(C)C)cc1OC	-0.28
Cc1ccc(C(C)NC(=O)C2CCCO2)cc1C (centres undefined)	16.5
CC(NC(=O)C1CCCO1)c1ccccc1 (centres undefined)	17.7
COc1cc2ccccc2cc1C(=O)N1CCCCC1	12
COC(=O)C1=C(C)N(Cc2ccccc2)C(=NCc2ccc(OC)cc2)N[C@H]1c1cccc(F)c1	79.1
COC(=O)C1=C(C)N(Cc2ccccc2)C(=NCc2cc(OC)c(OC)c(OC)c2)N[C@H]1c1cccc(F)c1	65.1
C=CCn1c(O)c(/C=N/NC(=O)c2ccncc2)c(=O)[nH]c1=O	58
COc1ccccc1C(=O)CC(=O)c1ccccc1	52.4
Nc1c(-c2cccc([N+](=O)[O-])c2)nc2ccccn12	6.84
Cc1nc2ccccc2c(=O)n1-c1cc([N+](=O)[O-])cc([N+](=O)[O-])c1	19.9
O=c1c2ccccc2nc2ccccn12	-2.46
O=[N+]([O-])c1cnc2ccccc2c1	-10.7
CCCOc1ccc(-c2nc(C#N)c(N3CCN(C)CC3)o2)cc1	30.2
CCOc1ccc(CCNC(=O)COC(=O)CCC(=O)c2cccs2)cc1OCC	11.4
Cc1ccc(/C(=N\S(=O)(=O)c2ccc(Br)cc2)Nc2ccccc2C)cc1	-11
COc1ccc(NC(=O)CSCC(=O)NC2(C)CCS(=O)(=O)C2)cc1 (centres undefined)	-8.31
CCn1ccnc1[C@@H]1C[C@H]2CN(Cc3ccccc3OC)C(=O)[C@]23CCCN13	29.3
CCN(Cc1ccncc1)C(=S)Nc1ccccc1	-19.8

Structure (SMILES)	inhibition [%]
CCOC(=O)C(C)Oc1ccsc1C(=O)OC (centres undefined)	53.8
COc1cc(C=O)c(Cl)cc1OCC(N)=O	-0.64
O=C(Nc1ccccc1N1CCCC1)c1cccnc1Cl	7.22
Cc1ccc(NC(=S)N2CCN(S(=O)(=O)c3ccccc3)CC2)cc1	-12.6
O=C(COc1ccc(F)cc1)N1CCCc2ccccc21	74.6
Cc1ccc(OCC(=O)N2CCc3ccccc32)cc1	43
CC(=O)NC(Cc1c[nH]c2ccccc12)C(=O)OCC(=O)Nc1cc(C)on1 (centres undefined)	-1.64
O=C(O)c1ccc(Sc2nnnn2-c2ccccc2)c([N+](=O)[O-])c1	29.1
Cn1nnnc1Sc1ccc(C(=O)O)cc1[N+](=O)[O-]	-12.4
O=C(c1cc2n(n1)C(C(F)(F)F)CC(c1ccco1)N2)N1CCN(c2ccccn2)CC1 (centres undefined)	8.02
CCN(Cc1ccccc1)c1ccc(/C=N/N2CCOCC2)cc1	12.8
NC(N)=N/N=C/c1ccccc1	13.1
O=C1c2ccccc2NC(c2ccco2)N1NS(=O)(=O)c1ccccc1 (centres undefined)	1.96
O=[N+]([O-])c1ccc(Oc2ccc(-c3nnco3)cc2)c(Cl)c1	-9.83
O=C(CCc1nc(-c2ccccc2Cl)no1)NCc1ccco1	43.2
O=[N+]([O-])c1ccc(NCCO)c2ncccc12	9.39
CCNCCNc1ccc([N+](=O)[O-])c2cccnc12	79.3
O=C(CCSc1nnc(-c2ccco2)o1)N1CCOCC1	75.9
O=C(CCSc1ccccc1)N1CCN(c2ccccc2)CC1	10.9
O=C(CCSc1ccccc1)N1CCOCC1	14.3
O=C(CCSc1nnc(-c2ccc(O)cc2)o1)N1CCOCC1	70.5
Cc1cc(OCC(=O)N[C@@H](Cc2c[nH]c3ccccc23)C(=O)O)c2c(C)c(C)c(=O)oc2c1	5.84
